Measured values: PMC4336329 (PLoS ONE, 2015)
About 14,000 (4.5%) of roughly 310,000 compounds showed an effect of 50% or more. Effects have a minus sign here. The full list was thinned out, with strong results kept by preference.

What follows are molecules tested against human ether-à-go-go-related gene (hERG) potassium channel (human, UniProt Q12809) (assay: primary screen, population patch clamp on CHO cells stably expressing hERG; higher = less effect of the substance).
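Note: peak tail current of the secondary pulse compared with the same well before compound.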

human ether-à-go-go-related gene (hERG) potassium channel, sequence (Q12809 whole entry, looked up): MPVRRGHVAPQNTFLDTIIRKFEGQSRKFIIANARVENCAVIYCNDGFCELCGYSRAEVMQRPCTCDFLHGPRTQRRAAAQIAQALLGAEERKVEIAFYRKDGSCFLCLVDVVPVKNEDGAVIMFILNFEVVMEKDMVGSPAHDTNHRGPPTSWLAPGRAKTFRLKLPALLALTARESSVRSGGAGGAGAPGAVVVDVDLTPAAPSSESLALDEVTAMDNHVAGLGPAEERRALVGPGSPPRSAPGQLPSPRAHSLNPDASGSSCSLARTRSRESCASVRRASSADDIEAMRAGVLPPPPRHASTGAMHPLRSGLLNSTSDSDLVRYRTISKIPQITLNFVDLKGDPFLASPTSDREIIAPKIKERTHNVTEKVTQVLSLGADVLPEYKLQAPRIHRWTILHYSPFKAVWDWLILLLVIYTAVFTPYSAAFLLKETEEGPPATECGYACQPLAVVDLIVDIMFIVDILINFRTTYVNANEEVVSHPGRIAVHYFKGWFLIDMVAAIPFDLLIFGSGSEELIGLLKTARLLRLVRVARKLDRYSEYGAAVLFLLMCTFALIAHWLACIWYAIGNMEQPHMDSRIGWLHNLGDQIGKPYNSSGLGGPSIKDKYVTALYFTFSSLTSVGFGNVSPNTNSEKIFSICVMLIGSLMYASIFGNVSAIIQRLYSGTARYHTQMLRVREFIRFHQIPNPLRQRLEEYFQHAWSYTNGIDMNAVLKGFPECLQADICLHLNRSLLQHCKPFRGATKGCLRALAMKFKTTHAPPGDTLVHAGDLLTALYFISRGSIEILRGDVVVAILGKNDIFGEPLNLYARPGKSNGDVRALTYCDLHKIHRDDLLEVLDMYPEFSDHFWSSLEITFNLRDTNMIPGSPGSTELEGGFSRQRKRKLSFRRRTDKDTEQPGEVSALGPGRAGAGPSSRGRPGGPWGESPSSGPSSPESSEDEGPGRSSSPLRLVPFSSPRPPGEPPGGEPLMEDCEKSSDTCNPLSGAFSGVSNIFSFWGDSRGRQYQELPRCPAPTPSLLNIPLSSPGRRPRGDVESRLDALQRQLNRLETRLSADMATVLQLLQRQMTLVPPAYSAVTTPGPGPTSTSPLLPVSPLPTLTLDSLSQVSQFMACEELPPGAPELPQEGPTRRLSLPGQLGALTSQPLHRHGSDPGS

Row | Compound | hERG current change (%, negative = inhibition) at 10uM
1 | COC(=O)c1cc(S(=O)(=O)N2CCN(c3ccc(F)cc3)CC2)c[nH]1 | 16.9%
2 | COc1ccc(C2=Nn3c(nnc3-c3ccc(OC)cc3)SC2)cc1 | -55%
3 | NC1=Nc2cccc3cccc1c23 | 21.3%
4 | O=C(CN(Cc1ccccc1)S(=O)(=O)c1ccc(F)cc1)NCc1cccnc1 | -57.8%
5 | CCCOC(=O)c1ccc(NC(=O)CC(C)(C)C)cc1 | -11.1%
6 | COc1c2ccoc2c(OC)c2oc(=O)ccc12 | -5.65%
7 | Cc1c(NC(=O)C(C)Sc2ccccc2)c(=O)n(-c2ccccc2)n1C (stereo not shown) | -1.92%
8 | CCCn1c(N2CCN(S(=O)(=O)Cc3ccccc3)CC2)nc2ccccc21 | 4.46%
9 | Cc1ccc(-n2c(SCC(=O)N3CCCC3)nc3c(c2=O)SCC3)cc1 | 5.3%
10 | CCOC(=O)N1CCC(N2Cc3cccc(C(=O)Nc4c(C)cccc4CC)c3C2=O)CC1 | -77.1%
11 | CCc1cccc(NC2c3ccccc3C(=O)N2c2cccnc2)c1 (stereo not shown) | -10.2%
12 | CCc1noc(C)c1C(=O)Nc1nc(-c2ccc(OC)cc2)cs1 | -6.43%
13 | CN(c1ccccc1)S(=O)(=O)c1ccc(Cl)c(C(=O)NCc2ccccc2CN2CCCC2)c1 | -65.9%
14 | COc1ccc(N(CC(=O)NCc2ccc(F)cc2)S(=O)(=O)c2c(C)n[nH]c2C)cc1 | -26.5%
15 | CCC1CCCCN1CCCNC(=O)c1ccc2nc(N3CCCCC3)sc2c1 (stereo not shown) | -34%
16 | O=C1C2CCCCN2C(=O)N1CCCCN1CCN(c2cccc(Cl)c2)CC1 (stereo not shown) | -60.6%
17 | O=C(C1CCCN(S(=O)(=O)c2cccc3nsnc23)C1)N1CCCCCC1 (stereo not shown) | -16.8%
18 | Cc1ccc(O)c(CNCCNCc2cc(C)ccc2O)c1 | -11.9%
19 | COc1ccc2c(c1)c1c(n2C(C)=O)C(OC(C)=O)=NCC1 | -8.94%
20 | Cc1ccccc1NC(=O)C(Cc1ccccc1)n1cccc1 (stereo not shown) | -0.159%
21 | O=C(/C=C/c1ccccc1)NC1CC2CCC1C2 (stereo not shown) | 5.72%
22 | CN1CCN(C(=O)C2CCCN(c3ncnc4c3nc3n4CCCCC3)C2)CC1 (stereo not shown) | 1.36%
23 | Cc1cnc([N+](=O)[O-])n1CCOC(=O)NC(=O)c1ccccc1Cl | 8.87%
24 | CN1C(=O)C(C)(C)c2cc(S(=O)(=O)N3CCCC(C(=O)Nc4ccc(Cl)cc4)C3)ccc21 (stereo not shown) | -9.27%

Row | Compound | hERG current change (%, negative = inhibition) at 10uM
25 | CCC1=Nc2cc(C(=O)NCCN3CCCC3)ccc2Sc2ccc(C)cc21 | -29%
26 | COc1ccc(CCNC(=O)C2CCN(S(=O)(=O)N3CCC4(CC3)OCCO4)CC2)cc1OC | 1.93%
27 | Cc1noc(C)c1CSCC(=O)N1CCN(c2ccc([N+](=O)[O-])cc2)CC1 | -76.8%
28 | O=C(NCc1nc2ccccc2[nH]1)C1=C[C@H](c2coc3ccccc3c2=O)C[C@H](OCc2ccc(CO)cc2)O1 | -21.5%
29 | O=C1CC(N2CCN(c3ccccn3)CC2)C(=O)N1c1ccc(Cl)cc1 (stereo not shown) | 4.46%
30 | COc1cccc(S(=O)(=O)Nc2ccc(C(=O)NCc3ccco3)cc2)c1 | 3.01%
31 | O=[N+]([O-])c1cccc(S(=O)(=O)NCc2ccncc2)c1 | 19.4%
32 | CN(C)CCN(C(=O)c1cc(Cl)sc1Cl)c1nc2ccc(F)cc2s1.Cl | -67.3%
33 | O=C(COc1ccc(-c2ccccc2)cc1)N1CCN(C(=O)c2cccnc2)CC1 | -57.9%
34 | COc1ccc(CNC(=O)CCC(=O)N2CCN(S(=O)(=O)c3ccc(Cl)cc3)CC2)cc1 | 22.3%
35 | Cn1cc(CN2CCC(Oc3ccc(C(=O)N4CCCC4)cc3)CC2)cn1 | 9.86%
36 | CC1CCCC(NC(=O)COC(=O)c2ccc3ncsc3c2)C1C (stereo not shown) | -3.48%
37 | COC(=O)/C(C#N)=C/c1c(Oc2cccc(C)c2C)nc2ccccn2c1=O | -12.6%
38 | C=CCNCCCOc1ccc(Cl)cc1Br.O=C(O)C(=O)O | -42.6%
39 | COc1ccc(NC2SC(=O)N(C)C2=O)cc1 (stereo not shown) | 1.36%
40 | CCOc1cccc(CN2CCC(CCC(=O)NC3CC3)CC2)c1O | -70.3%
41 | CCN(c1ccc(NS(=O)(=O)c2cc(Cl)ccc2Cl)cc1)C(C)C | -0.282%
42 | COc1ccc(C(=O)Nc2ccccc2N2CCN(C(=O)c3ccccc3)CC2)cc1Br | -8.68%
43 | O=C(NCCSc1ccccc1)c1ccc(CN2CCOCC2)cc1 | -10.3%
44 | Cc1ccc(S(=O)(=O)NCC(=O)NCCc2c[nH]c3ccccc23)cc1C | 3.3%
45 | COc1cc2c(cc1OC)-c1c(OC)c(OC)cc3c1C(C2)N(C)CC3 (stereo not shown) | -5.23%
46 | OCC1(CC2CCCCO2)CCN(C/C=C/c2ccccc2)CC1 (stereo not shown) | -46%
47 | O=C(c1sccc1-c1ccccc1)N1CCN(S(=O)(=O)c2ccccc2F)CC1 | -49.3%
48 | O=C(NCc1cccnc1)/C(=C/c1ccccc1)NC(=O)c1ccccc1 | -34.5%

Row | Compound | hERG current change (%, negative = inhibition) at 10uM
49 | COc1cc(Nc2c3ccccc3nc3ccccc23)cc(OC)c1OC | -63.9%
50 | Cn1ncc2c(NNC(=O)c3ccccc3Cl)ncnc21 | 10.1%
51 | CCOc1ccc(-n2c(=O)c3ccccc3c3ccccc3c2=O)cc1 | 17.8%
52 | CC(C)Cn1cnc2c(c1=N)C(c1ccccc1)C1=C(CC(C)(C)CC1=O)O2 (stereo not shown) | -38.8%
53 | NS(=O)(=O)c1ccc(NC(=O)CSc2nnc(-c3ccc(O)cc3)o2)cc1 | 25.1%
54 | O=c1[nH]c2cc3c(cc2cc1CN(CCO)S(=O)(=O)c1ccccc1)OCCO3 | -19%
55 | CC(C)OCCCNC(=O)c1cc(-c2cccs2)nc2ccccc12 | 0.89%
56 | CC(=O)N1CCN(c2ccccc2NC(=O)COc2cc(C)cc(C)c2)CC1 | -52.4%
57 | O=C(CSc1n[nH]c(-c2ccncc2)n1)NCCc1ccccc1 | 13.2%
58 | COc1cccc(CN2CCC(n3nccc3NC(=O)CCCc3ccccc3)CC2)c1O | -75.9%
59 | CCc1ccccc1NC(=S)N(CCN1CCCCC1)Cc1ccco1 | -46.7%
60 | C[n+]1ccccc1C1CCCC/C1=N\Nc1ccc([N+](=O)[O-])cc1[N+](=O)[O-].[I-] (stereo not shown) | -11.8%
61 | CCOCCn1c(CN2CCN(c3cccc(Cl)c3)CC2)nc2c1c(=O)n(C)c(=O)n2C | -55%
62 | N#CC1=C(Nc2ccccc2)SC=C(c2ccc(Br)cc2)N=C1N1CCOCC1 | -64.7%
63 | O=C(c1cccc(C(F)(F)F)c1)N1CCN(CCc2ccccc2)CC1 | -47.8%
64 | Cc1nc2ccccc2c(=O)n1-c1ccc([N+](=O)[O-])cc1 | 7.26%
65 | O=C1c2ccccc2C(=O)N1c1ncn[nH]1 | 11.3%
66 | C=CCc1cc(Cl)ccc1OCCCNC(C)C.O=C(O)C(=O)O | -40.1%
67 | Cn1cc(P(=S)(N2CCOCC2)N2CCOCC2)cc1P(=O)(N1CCOCC1)N1CCOCC1 | 7.36%
68 | CN1CCN(C(=O)c2cc([N+](=O)[O-])cc([N+](=O)[O-])c2)CC1 | 16.7%
69 | O=C1C(=O)N(CCN2CCOCC2)C(c2ccncc2)/C1=C(/O)c1ccc2c(c1)OCO2 (stereo not shown) | 8.87%
70 | CSc1nncc(-c2ccc(F)c(F)c2)n1 | 10.8%
71 | Cc1ccc(S(=O)(=O)N2CC(=O)NC(=O)C2)cc1 | 6.07%
72 | COc1cccc(N2CCN(C(=O)C3CCCN(c4ncnc5c4nc4n5CCCCC4)C3)CC2)c1 (stereo not shown) | -81.7%

Row | Compound | hERG current change (%, negative = inhibition) at 10uM
73 | CCOc1ccccc1CN1CCN(Cc2[nH]c3ccccc3c2C)CC1CCO (stereo not shown) | -62.3%
74 | CCOC(=O)N1CCN(C(=O)c2nc3ccccc3s2)CC1 | -0.815%
75 | O=C(NCC(=O)N(c1ccc(Cl)cc1)C(C(=O)NC1CCCC1)c1ccncc1)c1ccco1 (stereo not shown) | -5.29%
76 | Cc1ccc(-c2csc(N(Cc3ccco3)C(=O)c3cccs3)n2)cc1 | 11.6%
77 | COCCn1c(SCC(=O)N2CCN(c3ccccc3)CC2)nc2c(c1=O)SC(C)C2 (stereo not shown) | -58.8%
78 | COc1cc(OC)c(OC)cc1CN1CCN(c2ccccc2OC)CC1 | -31.1%
79 | COc1ccc(CCn2c(=O)[nH]c3cc(C(=O)NCCCN4CCOCC4)ccc3c2=O)cc1OC | 28.6%
80 | O=C1C=C(Nc2ccc(Cl)cc2)C(=O)N1c1ccc(Cl)cc1 | 9.57%
81 | O=C(CSc1nc2ccccc2c(=O)n1CC1CCCO1)N1CCN(c2ccccc2)CC1 (stereo not shown) | -73.4%
82 | Cc1cc(C(c2nnnn2Cc2ccccc2)N2CCOCC2)c(C)n1-c1ccc2c(c1)OCO2 (stereo not shown) | -32.1%
83 | Cc1cc(-c2ccccc2)n(-c2cc(N/N=C/c3ccccc3O)ncn2)n1 | -10.5%
84 | CCOc1cc(C2C(C(=O)O)c3cc(OCC)c(OCC)cc3C(=O)N2C)ccc1O (stereo not shown) | 2.69%
85 | COc1ccc(/C=N/NC(=O)c2ccccc2)cc1OS(=O)(=O)c1ccccc1 | -3.53%
86 | O=C1C2CCCN2C(=O)N1CCCCN1CCN(c2cccc(C(F)(F)F)c2)CC1 (stereo not shown) | -60.9%
87 | COc1cc(C(=O)N2CCN(c3ncnc4sc(C)c(C)c34)CC2)cc(OC)c1OC | -47.2%
88 | COc1ccc(C(=O)Nc2cccc(-c3nnc(-c4ccco4)o3)c2)cc1 | -37.4%
89 | Cc1cc(C)cc(N(C(=O)c2ccco2)C(C(=O)NC2CCCC2)c2ccncc2)c1 (stereo not shown) | 9.94%
90 | N=c1c2c(-c3ccccc3)c(-c3ccccc3)n(Cc3ccco3)c2ncn1CCCn1ccnc1 | -74.3%
91 | CCCCC(=O)Nc1nnc(SCC(=O)NCC2CCCO2)s1 (stereo not shown) | -24.8%
92 | COc1ccc(-n2nnc3c(SCC(=O)N4CCCc5ccccc54)ncnc32)cc1 | 13.6%
93 | Cn1nc(C(C)(C)C)cc1NC(=O)Nc1ccc(F)cc1F | 5.93%
94 | Cc1cccc(Cl)c1NC(=O)N1CCCN(c2nc3ccc(Cl)cc3s2)CC1 | -20.6%
